Source: PubChem BioAssay (Tox21)
Values joined by “and” are separate entries in the source; they are usually repeats but may differ in a detail not shown here. Equal values may be shown once. Records with an inconclusive call do not appear. Where a call stands in place of a potency, no number is given. Active and inactive are the calls of the source. Calls follow the shape of the dose curve; as a rule, active = well fitted inhibition curve with a large enough effect in the signal ratio in the repeat runs (not every such curve was filed as active); inconclusive = weak or mixed curves, or effect the other way; inactive = no such curve, though single readings can be large or run the other way; the % refers to the signal ratio.

The compounds below were run against Estrogen receptor beta (Homo sapiens) (UniProt Q92731) (assay: qHTS assay to identify small molecule antagonists of the estrogen receptor beta (ER-beta) signaling pathway (AID 1259378)). Conditions: ER-beta-UAS-bla HEK293T, beta-lactamase FRET ratio, 16 h; series mostly up to 92.4 µM.
Sequence of Estrogen receptor beta (Homo sapiens) (Q92731 whole entry, looked up): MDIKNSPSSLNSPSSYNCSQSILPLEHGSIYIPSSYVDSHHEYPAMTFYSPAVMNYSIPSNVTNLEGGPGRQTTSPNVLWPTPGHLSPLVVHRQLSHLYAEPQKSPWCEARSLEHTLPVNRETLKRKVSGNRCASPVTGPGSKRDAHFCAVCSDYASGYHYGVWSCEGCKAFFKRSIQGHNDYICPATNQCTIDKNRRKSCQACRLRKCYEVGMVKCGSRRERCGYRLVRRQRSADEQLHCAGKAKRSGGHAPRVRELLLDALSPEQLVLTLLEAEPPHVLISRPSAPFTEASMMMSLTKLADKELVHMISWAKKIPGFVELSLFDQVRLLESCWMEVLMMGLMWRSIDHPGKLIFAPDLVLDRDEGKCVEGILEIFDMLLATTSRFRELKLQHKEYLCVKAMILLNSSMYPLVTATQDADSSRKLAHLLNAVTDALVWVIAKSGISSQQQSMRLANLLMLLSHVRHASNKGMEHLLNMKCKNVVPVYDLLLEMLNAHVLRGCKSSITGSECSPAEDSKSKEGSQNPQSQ
Source text: National Center for Advancing Translational Sciences [NCATS]
NIH Chemical Genomics Center [NCGC]
U.S. Environmental Protection Agency [EPA]
National Institutes of Environmental Health Sciences [NIEHS]
National Toxicology Program [NTP]
U.S. Food and Drug Administration [FDA]
Estrogen receptor (ER), a nuclear hormone receptor, plays an important role in development, metabolic homeostasis and reproduction. Two subtypes of ER, ER-alpha and ER-beta, have similar expression patterns with some uniqueness in both types. Endocrine disrupting chemicals (EDCs) and their interactions with steroid hormone receptors like ER causes disruption of normal endocrine function. To identify the compounds that inhibit ER signaling, an ER-beta-UAS-bla GripTite cell line (Life Technologies, Madison, WI, USA) containing a beta-lactamase reporter gene under the control of an UAS response element was used to screen Tox21 10K compound library.
Tox21 Assay Protocol Summary:
ER-beta-UAS-bla HEK293T cells were dispensed at 2,000 cells/4 uL of assay medium containing 2% charcoal stripped FBS per well into black wall/clear-bottom 1536-well plates using a Multidrop Combi (ThermoFisher Scientific, Waltham, MA) dispenser. After the assay plates were incubated at a 37C and 5% CO2 for 6 hr, 23 nL of compounds dissolved in DMSO, positive controls or DMSO only was transferred to the assay plate by a Pintool station (Kalypsys, San Diego, CA), followed by addition of 1 uL (1nM as final concentration) of 17-beta-estradiol (E2) in assay medium using a BioRAPTR FRD (Flying Reagent Dispenser, Aurora Discovery, San Diego, CA). The plates were incubated at 37C and 5% CO2 for 16 hr. Then 1 uL of LiveBLAzerTM B/G FRET substrate was added using a Flying Reagent Dispenser, the plates were incubated at room temperature for 2 hours, and fluorescence intensity was measured by an Envision plate reader (PerkinElmer, Shelton, CT).
Potency is read from the fitted curve at half-maximal effect.

Row | Structure (SMILES) | Potency | activity, negative = inhibition
1 | Oc1ccccc1O | inactive | 
2 | CC(C)(C)C1CCC(=O)CC1 | inactive | 
3 | Cc1cc(-c2ccc(N=Nc3cc(S(=O)(=O)O)c4ccccc4c3N)c(C)c2)ccc1N=Nc1cc(S(=O)(=O)O)c2ccccc2c1N | inactive | 
4 | CCn1c2ccccc2c2cc([N+](=O)[O-])ccc21 | inactive | 
5 | CC(=O)OCC=C(C)C | inactive | 
6 | Cc1ccc(C(C)C)cc2c(C)ccc1-2 | inactive | 
7 | COc1cc(C)ccc1O | inactive | 
8 | CCCC1CCC(=O)CC1 | inactive | 
9 | CC(C)(C)NSc1nc2ccccc2s1 | inactive | 
10 | Cc1ccc(N/N=c2\c(=O)cc/c(=N\Nc3ccc(S(=O)(=O)O)cc3)c2=O)c(C)c1 | inactive | 
11 | CC/C=C\CCCCCO | inactive | 
12 | c1ccc(C(O[C@@H]2CCCN(CCc3ccc4c(c3)OCO4)C2)c2ccccc2)cc1 | 48.6 µM (active) | 
13 | CN(C)c1ccc(C(=C2C=CC(=[N+](C)C)C=C2)c2ccc(N(C)C)cc2)cc1 | 27.2 µM (active) and 37.6 µM (active) | 
14 | CCCC[P+](C)(CCCC)CCCC | inactive | 
15 | CCCCCCCC/C=C\CCCCCCCCN | inactive | 
16 | COc1cccc2c1C(=O)c1c(O)c3c(c(O)c1C2=O)C[C@@](O)(C(C)=O)C[C@@H]3O[C@H]1C[C@H](N)[C@H](O)[C@H](C)O1 | 4.22 µM (active) | 
17 | CCCCCC/C=C\CCCCCCCC(=O)O | inactive | 
18 | FC(F)(F)c1cccc(Cl)c1 | inactive | 
19 | O=C(O)Cc1ccccc1Nc1c(Cl)cccc1Cl | inactive | 
20 | Cc1ccc(-c2ccccc2)cc1 | inactive | 

Row | Structure (SMILES) | Potency | activity, negative = inhibition
21 | O=S(=O)(O)c1ccc(N=Nc2c(O)ccc3ccccc23)cc1 | inactive | 
22 | CCCCCCCCCCCC(=O)OCC(C)OC(=O)CCCCC(=O)O (stereo not given) | inactive | 
23 | OC/C=C/CO | inactive | 
24 | [Cu+] | inactive | 
25 | C#C[C@]1(O)CC[C@H]2[C@@H]3[C@H](C)CC4=C(CCC(=O)C4)[C@H]3CC[C@@]21C | inactive | 
26 | O=C(O)Cc1ccc2c(c1)C(=O)c1ccccc1CO2 | inactive | 
27 | O=C(O)O |  | 1.94% [at 8.39 µM] (inactive)
28 | O=C(/C=C/c1ccccc1)OC/C=C/c1ccccc1 | inactive | 
29 | O=C1CCCCCCCCCCCCCCCO1 | inactive | 
30 | CCCCOC(=O)CO | inactive | 
31 | O=C(Nc1ccc2c(O)c(N=Nc3ccc(N=Nc4ccc(S(=O)(=O)O)cc4)cc3)c(S(=O)(=O)O)cc2c1)c1ccccc1 | inactive | 
32 | CCO[Si](OCC)(OCC)OCC | inactive | 
33 | O=C(/C=C/c1ccc(O)c(O)c1)O[C@@H](C(=O)O)[C@@H](OC(=O)/C=C/c1ccc(O)c(O)c1)C(=O)O | inactive | 
34 | O=C1C(c2[nH]c3ccc(S(=O)(=O)O)cc3c2O)=Nc2ccc(S(=O)(=O)O)cc21 | inactive | 
35 | CCc1ccc(Br)cc1 | inactive | 
36 | OC[C@@H](O)[C@@H](O)CO | inactive | 
37 | CC(C)Cn1cnc2c(N)nc3ccccc3c21 |  | 5.3% [at 19 µM] (inactive)
38 | CN(C)CCN1CCN(c2cccc(Cl)c2)C1=O | inactive | 
39 | COC(=O)c1ccccc1C | inactive | 
40 | CC(C)OC(=O)C(O)(CC(=O)O)CC(=O)O | inactive | 
